# High-throughput results deposited in PubChem BioAssay by National Center for Advancing Translational Sciences (NCATS).
# MARV entry inh = Marburg virus entry inhibition. Marburg virus pseudotyped entry inhibition, cell reporter. AID 540276. 300,000 compounds, 1.8% hits. Potency, µM (titrated, usually from 37.8 µM), for the others: top-dose activity change, negative = inhibition, most hits filed as inhibitors; calls by dose curve; tested in HEK293 cells; note: potency is the fitted concentration of half-maximal effect
# Pf growth 96h = P. falciparum growth inhibition at 96 hours. P. falciparum luciferase reporter growth, 96 h. Potency, µM (highest dose often 28.7 µM), inactives show top-dose activity change, negative = inhibition, hits mostly inhibitors. 320,000 compounds, 6.9% hits; note: potency is the fitted concentration of half-maximal effect
#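 Infected RBCs, 2% Hct / 0.05% parasitemia final; luciferase-reporter P. falciparum; cpd 96 h, 37 C, 5% CO2; luciferase detection reagent; luminescence.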
# Lassa entry inh = Lassa virus entry inhibition; Lassa virus pseudotype entry inhibition, cell reporter; Potency, µM (series often up to 37.9 µM), without a hit: at the highest dose activity change, negative = inhibition, hits mostly inhibitors; 300,000 compounds, 1.2% hits; AID 540256; calls by dose curve; tested in HEK293 cells; note: potency is the fitted concentration of half-maximal effect; nearly all actives have a fitted effect of over 50% in size
# Pf growth 48h = P. falciparum growth inhibition at 48 hours (one generation) | P. falciparum luciferase growth in erythrocytes, 48 h | Potency, µM (highest dose often 28.7 µM), for inactives: top-dose activity change, negative = inhibition, most hits filed as inhibitors | 310,000 compounds, 5.9% hits | AID 504832; note: potency is the fitted concentration of half-maximal effect
#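 Here the parasites carry a stable luciferase gene and grow inside erythrocytes in Albumax-based RPMI medium with compound for one erythrocytic cycle. Activity is scored as loss of luminescent signal.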
# HCV inhibitor = inhibitors of hepatitis C virus infection | Huh7.5.1 HCVcc-Cre infection, luciferase reporter, 44 h | Potency, µM (highest dose often 41.8 µM), without a hit: top-dose activity change, negative = inhibition, actives largely listed as inhibitors | 340,000 compounds, 3.4% hits | AID 651820; note: potency is the fitted concentration of half-maximal effect
#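 Infectious HCV cell culture screen: compound-treated cells (1,000/well, pre-plated 4 h) are infected with HCVcc-Cre at roughly 0.5 moi and grown 44 h. Infection is quantified by luciferase signal after 15 min substrate incubation at room temperature.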
# HCMV antiviral = inhibitors of human cytomegalovirus. HFF cells, HCMV-luciferase reporter, 72 h; stronger effect = lower value. activity change, negative = inhibition, % at 57.5 µM. 410,000 compounds, 4.5% hits; in the data active = activity change below about -60%; inconclusive = no clear call, values can overlap the other calls; inactive = above about -39%
#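 HFF cells seeded 16 h at 37C, treated with compounds, infected with luciferase-reporter HCMV at MOI 1 PFU/cell; luciferase read at 72 h post infection, normalized to buffer-only and Salinomycin controls.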
# The depositor's hits bear a star; ? = inconclusive; · = not tested or not shown; [ ] = dose if it differs, or a comment. This is a sample that favours compounds with a hit; in the whole collection about 14% have one here. Unless noted, calls come from the whole dose curve; as a rule, active = well fitted inhibition curve with a large enough effect; inconclusive = small, poorly fitted or top-dose-only effect, or another doubt; inactive = no such curve, though single readings can be large or run the other way. % is set by controls: 0 for no effect and ±100 for the full control effect.
SMILES,MARV entry inh,Pf growth 96h,Lassa entry inh,Pf growth 48h,HCV inhibitor,HCMV antiviral
FC(F)(F)c1cccc(OCCN2CCN(Cc3ccccc3)CC2)c1,?,10µM*,10%,12%,29%,3
O=C(c1ccco1)N1CCN(c2ncccn2)CC1,·,-11%,·,·,4%,50
COc1ccc(-c2csc(Nc3ncccn3)n2)cc1C,·,16%,·,93%,4%,68
Cc1oc2c(c1C(=O)NCCO)CCCC2,2%,0.013µM*,13%,·,11%,-3
COCCNC(=S)N(CCc1c(C)[nH]c2ccc(C)cc12)Cc1ccco1,?,?,-30%[46.1 µM],?,?,13
CCC(=O)Nc1ccc(S(=O)(=O)N2CCOCC2)cc1,23%,21%,6%,·,18%,30
Cc1ccc(NC(=O)c2ccco2)c(NC(=O)c2ccccc2)c1,12%[46.1 µM],-28%,-2%[46.1 µM],16%,?,3
CCCNC(=O)c1cc(C2CCCN(C(=O)C3CCCCC3)C2)on1 (stereo not drawn),·,·,·,·,·,-23
CC1(C)C(/C=C/C=C/C=C/C=C2\N(CCCCS(=O)(=O)O)c3ccc4ccccc4c3C2(C)C)=[N+](CCCCS(=O)(=O)[O-])c2ccc3ccccc3c21,·,?,·,?,-95%,·
Cc1ccc(CN2CC(=O)N3[C@H]4c5cc(Cl)ccc5OC[C@@H]4[C@H](c4ccccc4)[C@]3(C)C2=O)cc1,·,8.3µM*,·,6.6µM*,?,-8
COc1ccc(NC2c3ccccc3C(=O)N2c2cccnc2)cc1 (stereo not drawn),·,10µM*,·,?,-3%,41
COc1ccc(-n2c(C)c([N+](=O)[O-])c3ccc(O)c(CN(C)C)c32)cc1,?,?,-24%,0.83µM*,-30%,-92*
CCN(CC(=O)Nc1c(F)cccc1F)C(=O)c1ccc(S(=O)(=O)N2CCC(C)CC2)cc1,?,-87%,-1%,?,15%,-10
COC(=O)c1c(C)[nH]c(O)c1C=Nc1ccc(Oc2ccccc2)cc1,17%[46.1 µM],16%,?,48%,-8%,-65*
COc1ccc(N(CC(=O)N/N=C/c2ccc(-c3ccc([N+](=O)[O-])cc3)o2)S(=O)(=O)c2ccc(C)cc2)cc1,?,39%,-14%,7%,?,-68*
Cc1cc(Nc2cccc(Cl)c2)nc2ccc(NC(=O)c3cccnc3)cc12,·,·,-22%[46.1 µM],·,·,-98*
CC(=O)c1ccc(N2CCN(C(=O)CNS(=O)(=O)c3ccc4c(c3)OCCCO4)CC2)c(F)c1,?,?,5%,?,?,-25
COc1ccc(/C=N/Nc2nc3ccccc3[nH]2)c(OC)c1OC,?,4.1µM*,?,?,-20%,-2
COc1cc(N2CCN(C(C)C)CC2)ccc1Nc1nc(Nc2ccc(F)cc2C(N)=O)c2cc[nH]c2n1,·,·,25µM*,·,·,·
COc1ccc([C@@H]2[C@@H]3C(=O)N(C(C)(C)C)C(=O)[C@@H]3[C@]3(Cc4ccc(Cl)cc4)C(=O)N(c4cccc(C)c4)C(=O)N23)cc1,·,8.3µM*,·,?,1%,-24
O=C(NCCCNC(=O)c1ccco1)c1ccc(F)cc1,?,16%,0%[46.1 µM],6%,24%,23
O=C(NCCNCC(O)COc1ccc(O)cc1)N1CCOCC1 (stereo not drawn),?,6.7µM*,·,-15%,0.32µM*,26
O=C(CSc1nc2nc3c(cc2c(=O)n1-c1ccccc1)CCCC3)Nc1ccccc1,-16%,12µM*,-5%,?,?,?
CC(C)CC(COCc1ccc(Cl)cc1)N1CCN(C(=O)c2ccc(Cl)cc2Cl)CCC1=O (stereo not drawn),?,?,15µM*,10µM*,?,2
COc1cc(OC)c(-c2nn3c(C4CCCCC4)nnc3s2)cc1OC,-20%,44%,-5%,5.2µM*,?,-11
SMILES,MARV entry inh,Pf growth 96h,Lassa entry inh,Pf growth 48h,HCV inhibitor,HCMV antiviral
C=CCn1c(SCC(=O)NCC)nc2sc3c(c2c1=O)CCC3,14%[46.1 µM],?,2%[46.1 µM],7.4µM*,-2%,91
CCn1cc(Cl)c(C(=O)Nc2cccc(C(F)(F)F)c2)n1,-16%[46.1 µM],2.6µM*,-15%,174%,1%,7
COc1ccc(C(=O)/C=C2/C(=O)Nc3ccccc32)cc1,·,24%,·,25%,-1%,-13
COc1ccc(-c2cc(C(=O)N3CCOCC3)c3cc(C)ccc3n2)cc1,-7%,·,?,23%,-25%,132
Cc1ccc(C)c(N2C(=O)CC(Cc3ccccc3)C2=O)c1 (stereo not drawn),-4%[46.1 µM],15µM*,13%[46.1 µM],2%,17%,29
O=C1c2cccnc2C(=O)N1Cc1ccc(Cl)cc1,?,1.7µM*,-7%,1%,-9%,3
Cc1ccc(C(=O)N(CCN2CCCCC2)CC2CCCN(C3CCCC3)C2)s1 (stereo not drawn),8.9µM*,0%,?,?,·,-8
C#CCN(C[C@@H]1[C@@H](OC(=O)NCc2ccc(OC)c(OC)c2)[C@@H](OC(=O)NCc2ccc(OC)c(OC)c2)Cn2c(=O)n(CCCCCC)c(=O)n21)S(=O)(=O)c1ccc(C)cc1,·,·,·,·,·,-16
O=[N+]([O-])c1cccc(-c2nn(-c3ccccc3)cc2CO)c1,·,0.47µM*,·,15%,-21%,-12
O=C(Nc1ccc2c(c1)nc1n2CCN(Cc2ccccc2)C1)NC1CCCCC1,5%,-14%,3%,·,-17%,-39
O=c1[nH]c(COc2ccc(Cl)cc2Br)nc2ccccc12,?,-56%,?,0%,·,92
Cc1cccc(C(=O)NC2(C(F)(F)F)N=C(c3ccccc3)N(C3CCCCC3)C2=O)c1 (stereo not drawn),0%[46.1 µM],·,4%[46.1 µM],·,·,4
CCOc1ccc(NC(=O)CN2C(=O)CCSc3ccc(S(=O)(=O)N4CCCC4)cc32)cc1,·,9%,21%[46.1 µM],?,-28%,4
O=[N+]([O-])c1ccc(C(c2sc3nc(-c4ccco4)nn3c2O)N2CCC3(CC2)OCCO3)cc1 (stereo not drawn),·,·,6%[46.1 µM],·,·,8
Cc1ccc(Cl)cc1NC(=O)c1ccccc1OCC(=O)Nc1ccc(Cl)cc1,·,9.3µM*,·,?,11%,20
COC(=O)c1cc(Sc2cccc(Cl)c2Cl)ccn1,10%,13%,-16%,5%,?,12
CC(C)(C)C1CCC(=O)N(CCSc2ccccc2)CC1 (stereo not drawn),·,8%,·,260%,3.5µM*,-16
COC(=O)C/C=C\[C@@H](C)[C@@H](/C=N\OC[C@@H]1O[C@H](c2ccccc2)C=C[C@@H]1Oc1ccc(OC)cc1)NS(=O)(=O)c1ccc(C)cc1,1%[14.2 µM],·,·,·,·,·
COc1cccc(CN2CCN(Cc3ccc(O)c(OC)c3)CC2CCO)c1 (stereo not drawn),2%[46.1 µM],10%,?,5%,-28%,17
CCOC(=O)c1c(C)[nH]c(CCC(=O)NCc2ccccc2C)c1C,·,·,-3%[46.1 µM],·,·,40
CCOc1ccc(C(=O)Nc2cccc3ncccc23)cc1Cl,-15%,?,-2%,-4%,?,-11
COCCNC(=O)/C(C#N)=C/c1ccc(O)cc1,2%,89%,·,156%,5%,0
CCOc1ccc(OCC(=O)Nc2ccc(S(N)(=O)=O)cc2)cc1,?,278%,4%,9%,20%,?
Cc1ccc(N(CC(=O)NC2CCCCCC2)S(=O)(=O)c2c(C)nn(C)c2C)cc1,?,12µM*,-13%,0%,-3%,-27
CN(C)CCCN(C(=O)c1ccc(N2C(=O)CCC2=O)cc1)c1nc2c(F)cccc2s1,-5%[46.1 µM],-5%,9%,9%,-12%,8
